Values joined by “and” are separate entries in the source; they are usually repeats but may differ in a detail not shown here. Identical values can stand only once. Records with an inconclusive call do not appear. Some compounds were tested as several samples or in several runs, with calls that do not always agree. Active and inactive are the calls of the source. Unless noted, calls follow the shape of the dose curve; as a rule, active = well fitted curve in the direction sought with a large enough effect in the repeat runs; inconclusive = weak or mixed curves; inactive = no such curve, though single readings can be large; an effect the other way counts as inactive or inconclusive.
Experiments:
[1] = qHTS assay to identify small molecule agonists of the peroxisome proliferator-activated receptor delta (PPARd) signaling pathway - cell viability counter screen (AID 743211); also: nearly all actives have a fitted effect of over 55% in size; also: potency is read from the fitted curve at half-maximal effect
Summary of the method: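 Following 5 h plating at 37 C and 5% CO2, PPARd UAS-bla HEK293H cells took up test compounds for 17 h. Viability was quantified by luminescence 30 min after CellTiter-Glo addition at room temperature.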

[2] = qHTS assay to identify small molecule antagonists of the peroxisome proliferator-activated receptor delta (PPARd) signaling pathway - cell viability counter screen (AID 743213); also: nearly all actives have a fitted effect of over 50% in size; also: potency is read from the fitted curve at half-maximal effect
Summary of the method: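 PPARd-bla HEK293H cells were treated with compounds plus agonist L165041 (300 nM final) for 17 h at 37 C. Viability was then read in the same wells by CellTiter-Glo luminescence after 30 min at room temperature.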

[3] = qHTS assay to identify small molecule agonists of the farnesoid-X-receptor (FXR) signaling pathway - cell viability counter screen (AID 743218); also: nearly all actives have a fitted effect of over 45% in size; also: potency is read from the fitted curve at half-maximal effect
Summary of the method: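 Quantitative HTS counter screen measuring ATP-based viability via CellTiter-Glo luminescence in HEK 293T cells carrying a UAS-driven beta-lactamase reporter, after 16 h compound exposure at 37 C.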

[4] = qHTS assay to identify small molecule antagonists of the farnesoid-X-receptor (FXR) signaling pathway - cell viability counter screen (AID 743221; active = well fitted cell-killing curve with a large enough effect in the repeat runs, not every such curve was filed as active; also: nearly all actives have a fitted effect of over 50% in size; also: potency is read from the fitted curve at half-maximal effect)
Summary of the method: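 Compound effects on cell number were measured as CellTiter-Glo luminescence in HEK 293T cells expressing FXR-UAS-bla, after 16 h at 37 C with 50 uM CDCA (final).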

[5] = qHTS assay to identify small molecule agonists of the vitamin D receptor (VDR) signaling pathway - cell viability counter screen (AID 743224); also: nearly all actives have a fitted effect of over 50% in size; also: potency is read from the fitted curve at half-maximal effect
Summary of the method: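 CellTiter-Glo viability readout on VDR-bla cells, measured after 16 h of compound treatment at 37C in the same wells.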

[6] = qHTS assay to identify small molecule agonists of the NFkB signaling pathway - cell viability counter screen (AID 1159515; calls by dose curve; also: nearly all actives have a fitted effect of over 55% in size; also: potency is read from the fitted curve at half-maximal effect)
Summary of the method: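 Tox21 library compounds were tested for cytotoxicity against NFkB-bla ME-180 cells during a 5 hr exposure at 37 C. CellTiter-Glo luminescence served as the viability read-out.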

[7] = qHTS assay to identify small molecule agonists of the endoplasmic reticulum stress response signaling pathway (AID 1159516; active = well fitted activation curve with a large enough effect in the signal ratio in the repeat runs, not every such curve was filed as active; the % refers to the signal ratio)
Summary of the method: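 Fluorescence at 460 and 530 nm (405 nm excitation) reports beta-lactamase from an ER stress response element in HeLa cells treated 5 hr at 37 C.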

[8] = qHTS assay to identify small molecule antagonists of the retinoid-related orphan receptor gamma (ROR-gamma) signaling pathway - cell viability counter screen (AID 1159520); also: nearly all actives have a fitted effect of over 50% in size; also: potency is read from the fitted curve at half-maximal effect
Summary of the method: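 Tet-on ROR gamma CHO cells were given compounds for 2 hr, then doxycycline hyclate at 1 uM final, and incubated 16 hr at 37 C. Viability was measured as ATP content by CellTiter-Glo luminescence.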

[9] = qHTS assay to identify small molecule agonists of the AP-1 signaling pathway - cell viability counter screen (AID 1159525; calls by dose curve; also: nearly all actives have a fitted effect of over 55% in size; also: potency is read from the fitted curve at half-maximal effect)
Summary of the method: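 Same-well cytotoxicity counter screen of the Tox21 10K library in ME-180 cells. The readout is ATP-dependent luminescence after 5 h compound treatment. Data are normalised to DMSO and tetra n-octyl ammonium bromide controls.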

[10] = qHTS assay to identify small molecule agonists of the AP-1 signaling pathway (AID 1159526; calls by dose curve)
[11] = molecular target: Retinoic acid receptor RXR-alpha (Homo sapiens) (UniProt P19793); experiment: qHTS assay to identify small molecule agonists of the RXR signaling pathway (AID 1159527; calls by dose curve; also: nearly all actives have a fitted effect of over 35% in size; also: potency is read from the fitted curve at half-maximal effect)
Summary of the method: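 Fluorescence ratio readout (460 vs 530 nm) from GeneBLAzer RXR-alpha HEK 293T cells after 16 hr compound treatment; cells seeded 5 hr beforehand in low-serum, charcoal-stripped medium.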

[12] = molecular target: Vitamin D3 receptor (Homo sapiens) (UniProt P11473); experiment: qHTS assay to identify small molecule agonists of the vitamin D receptor (VDR) signaling pathway (AID 743222; calls by dose curve)
Summary of the method: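 Tox21 cell reporter format: VDR-bla line, 16 h compound exposure in 5% CO2 at 37C, then fluorescence intensity after 2 h with LiveBLAzer B/G FRET substrate.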

[13] = qHTS assay to identify small molecule antagonists of the vitamin D receptor (VDR) signaling pathway - cell viability counter screen (AID 743225); also: nearly all actives have a fitted effect of over 50% in size; also: potency is read from the fitted curve at half-maximal effect
Summary of the method: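 In this counter screen, VDR-bla HEK 293T cells receive test compound plus 3 nM final calcitriol for 16 h at 37C. Room-temperature steps of 2 h with the beta-lactamase substrate, then 30 min with CellTiter-Glo, precede the luminescence read.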

[14] = molecular target: Peroxisome proliferator-activated receptor delta (Homo sapiens) (UniProt Q03181); experiment: qHTS assay to identify small molecule antagonists of the peroxisome proliferator-activated receptor delta (PPARd) signaling pathway (AID 743215; active = well fitted inhibition curve with a large enough effect in the signal ratio in the repeat runs, not every such curve was filed as active; the % refers to the signal ratio;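 also: cells stimulated with agonist L165041 at 300 nM final during compound exposure; series mostly up to about 62 µM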)
Summary of the method: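 Here, a reporter line (HEK293H, beta-lactamase under a UAS) measures PPARd signaling. Compounds are tested against agonist L165041 at 300 nM final concentration over 17 h at 37 C, with fluorescence read after substrate.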

[15] = molecular target: Vitamin D3 receptor (Homo sapiens) (UniProt P11473); experiment: qHTS assay to identify small molecule antagonists of the vitamin D receptor (VDR) signaling pathway (AID 743223; active = well fitted inhibition curve with a large enough effect in the signal ratio in the repeat runs, not every such curve was filed as active; the % refers to the signal ratio)
Summary of the method: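 Beta-lactamase activity in VDR-bla cells is measured by FRET substrate fluorescence (2 h, room temperature) after cells spend 16 h at 37C with test compound and 3 nM final 1alpha,25-dihydroxyvitamin D3.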

[16] = molecular target: Nuclear receptor ROR-gamma (Homo sapiens) (UniProt P51449); experiment: qHTS assay to identify small molecule antagonists of the retinoid-related orphan receptor gamma (ROR-gamma) signaling pathway (AID 1159521; also: nearly all actives have a fitted effect of over 50% in size; also: potency is read from the fitted curve at half-maximal effect)
Summary of the method: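 Screening format: cell-based luciferase reporter in CHO cells with doxycycline-inducible RORγ. Compound pre-exposure lasts 2 h, doxycycline is 1 uM final, induction runs 16 h at 37 C, and ONE-Glo luminescence is read.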

[17] = molecular target: Peroxisome proliferator-activated receptor delta (Homo sapiens) (UniProt Q03181); experiment: qHTS assay to identify small molecule agonists of the peroxisome proliferator-activated receptor delta (PPARd) signaling pathway (AID 743212; calls by dose curve)
Summary of the method: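 Read-out: beta-lactamase FRET fluorescence after 2 h room-temperature incubation with LiveBLAzer B/G substrate. Cells were HEK293H carrying a UAS-bla reporter for PPARd, treated at 37 C with DMSO-dissolved compounds.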

[18] = molecular target: Bile acid receptor (Homo sapiens) (UniProt Q96RI1); experiment: qHTS assay to identify small molecule antagonists of the farnesoid-X-receptor (FXR) signaling pathway (AID 743217; active = well fitted inhibition curve with a large enough effect in the signal ratio in the repeat runs, not every such curve was filed as active; the % refers to the signal ratio)
Summary of the method: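 Test compounds are pin-transferred onto FXR-bla HEK 293T cells, then chenodeoxycholic acid is added at 50 uM final. After 16 h at 37 °C, LiveBLAzer B/G substrate is applied for 2 h at room temperature and fluorescence read.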

[19] = molecular target: Bile acid receptor (Homo sapiens) (UniProt Q96RI1); experiment: qHTS assay to identify small molecule agonists of the farnesoid-X-receptor (FXR) signaling pathway (AID 743220; active = well fitted activation curve with a large enough effect in the signal ratio in the repeat runs, not every such curve was filed as active; the % refers to the signal ratio)
Summary of the method: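 FXR-UAS-bla HEK 293T cells carrying a UAS-driven beta-lactamase reporter were plated for 5 h at 37C/5% CO2, then exposed to DMSO-dissolved Tox21 10K compounds for 16 h at 37C. A LiveBLAzer B/G FRET substrate was loaded for 2 h at room temperature before fluorescence reading.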

[20] = qHTS assay to identify small molecule agonists of the endoplasmic reticulum stress response signaling pathway - cell viability counter screen (AID 1159517; calls by dose curve)
Summary of the method: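 Steps: seed 1,500 ESRE-bla HeLa cells per well; incubate overnight at 37 C, 5% CO2; add compounds in DMSO for 5 hr; run FRET substrate 2 hr RT; add CellTiter-Glo, wait 30 min, read luminescence.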

Measured: Potency

Retinoic acid receptor RXR-alpha (Homo sapiens), sequence (P19793 whole entry, looked up): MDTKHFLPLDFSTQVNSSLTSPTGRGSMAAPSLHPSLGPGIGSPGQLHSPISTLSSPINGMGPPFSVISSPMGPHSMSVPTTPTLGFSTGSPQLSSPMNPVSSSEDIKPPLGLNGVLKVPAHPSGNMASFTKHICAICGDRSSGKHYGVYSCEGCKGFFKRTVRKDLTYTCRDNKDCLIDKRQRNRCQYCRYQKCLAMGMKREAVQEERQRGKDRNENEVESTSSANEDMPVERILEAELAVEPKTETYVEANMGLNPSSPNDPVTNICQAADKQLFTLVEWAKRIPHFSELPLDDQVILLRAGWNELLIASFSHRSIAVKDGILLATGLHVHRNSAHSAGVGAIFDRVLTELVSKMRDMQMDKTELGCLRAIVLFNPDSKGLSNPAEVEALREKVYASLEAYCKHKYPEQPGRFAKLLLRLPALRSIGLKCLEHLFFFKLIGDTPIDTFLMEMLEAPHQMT
Peroxisome proliferator-activated receptor delta (Homo sapiens), sequence (Q03181 whole entry, looked up): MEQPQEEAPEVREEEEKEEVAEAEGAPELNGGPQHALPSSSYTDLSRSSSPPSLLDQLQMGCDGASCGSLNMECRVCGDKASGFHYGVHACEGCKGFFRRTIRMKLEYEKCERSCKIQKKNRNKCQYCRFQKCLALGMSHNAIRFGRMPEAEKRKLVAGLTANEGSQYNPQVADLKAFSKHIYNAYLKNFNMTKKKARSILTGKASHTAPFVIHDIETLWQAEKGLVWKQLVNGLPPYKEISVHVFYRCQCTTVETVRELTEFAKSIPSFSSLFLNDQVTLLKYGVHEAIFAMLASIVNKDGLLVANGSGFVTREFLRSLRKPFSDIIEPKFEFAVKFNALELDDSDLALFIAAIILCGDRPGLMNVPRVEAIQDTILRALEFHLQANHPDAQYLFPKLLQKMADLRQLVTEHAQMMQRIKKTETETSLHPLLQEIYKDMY
Vitamin D3 receptor (Homo sapiens), sequence (P11473 whole entry, looked up): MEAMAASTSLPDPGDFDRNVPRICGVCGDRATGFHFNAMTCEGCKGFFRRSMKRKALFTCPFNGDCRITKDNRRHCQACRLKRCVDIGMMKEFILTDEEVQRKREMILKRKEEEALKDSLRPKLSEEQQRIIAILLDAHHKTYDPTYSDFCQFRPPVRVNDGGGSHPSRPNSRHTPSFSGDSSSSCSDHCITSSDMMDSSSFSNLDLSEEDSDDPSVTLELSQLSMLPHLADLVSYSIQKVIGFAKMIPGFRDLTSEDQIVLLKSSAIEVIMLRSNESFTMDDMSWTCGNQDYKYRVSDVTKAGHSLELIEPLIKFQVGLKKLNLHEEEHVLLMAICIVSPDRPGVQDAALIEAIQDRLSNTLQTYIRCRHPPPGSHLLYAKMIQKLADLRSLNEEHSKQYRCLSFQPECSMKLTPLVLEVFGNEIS
Bile acid receptor (Homo sapiens), sequence (Q96RI1 whole entry, looked up): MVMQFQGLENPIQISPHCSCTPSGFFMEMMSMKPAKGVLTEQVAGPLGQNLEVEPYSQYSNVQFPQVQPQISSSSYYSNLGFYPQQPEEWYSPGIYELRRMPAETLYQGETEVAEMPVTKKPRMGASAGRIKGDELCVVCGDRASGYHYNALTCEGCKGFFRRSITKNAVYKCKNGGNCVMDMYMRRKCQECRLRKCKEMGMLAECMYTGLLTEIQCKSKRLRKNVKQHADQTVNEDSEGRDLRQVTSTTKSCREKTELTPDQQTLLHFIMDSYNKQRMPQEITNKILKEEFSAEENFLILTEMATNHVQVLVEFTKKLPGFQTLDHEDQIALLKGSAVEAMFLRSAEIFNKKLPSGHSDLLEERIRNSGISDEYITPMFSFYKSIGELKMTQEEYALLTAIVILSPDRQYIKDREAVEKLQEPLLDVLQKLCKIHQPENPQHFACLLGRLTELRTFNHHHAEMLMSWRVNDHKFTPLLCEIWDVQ

Cl
inactive: [1] | [2] | [3] | [4] | [5] | [6] | [7] | [8] | [9] | [10] | [11]

CC(C)(O)C(=O)Nc1ccc([N+](=O)[O-])c(C(F)(F)F)c1
inactive: [1] | [2] | [3] | [12] | [5] | [13] | [6] | [7] | [8] | [9] | [10]

c1ccc(C2CO2)cc1 (centres undefined)
inactive and 17.4 µM (active): [11]
not listed: [17] | [18] | [19] | [20]
inactive: all other assays above

Cc1cccc(N=Nc2ccc(N(C)C)cc2)c1
not listed: [7] | [13] | [18] | [19] | [20]
inactive: all other assays above

CC(C)CON=O
not listed: [13] | [16] | [18] | [19] | [20]
inactive: all other assays above

COC(=O)Nc1nc2ccccc2[nH]1
not listed: [4] | [13] | [15] | [16] | [18] | [19] | [20]
inactive: all other assays above

CCCCSP(=O)(SCCCC)SCCCC
not listed: [16] | [20]
inactive: all other assays above

CNC(=O)CSP(=S)(OC)OC
not listed: [4] | [13] | [16] | [18] | [19] | [20]
inactive: all other assays above

COc1ccc(O)c(C(C)(C)C)c1
not listed: [4] | [13] | [14] | [16] | [17] | [20]
inactive: all other assays above

CCC[CH2][Sn]([Cl])([CH2]CCC)[CH2]CCC
active: [1] 551 nM and 1.23 µM | [2] 778 nM and 1.95 µM | [3] 873 nM and 1.23 µM | [4] 1.95 µM and 2.45 µM | [5] 437 nM and 1.23 µM | [6] 1.1 µM and 1.95 µM | [20] 1.74 µM and 3.09 µM | [8] 1.54 µM and 1.72 µM | [16] 194 nM and 686 nM | [9] 873 nM and 1.74 µM

[Cl-].[Cl-].[Cl-].[Fe+3]
not listed: [12] | [14] | [15] | [16] | [17] | [18] | [19] | [20]
inactive: all other assays above

CCOC(=O)c1ccccc1N
not listed: [11] | [17] | [20]
inactive: all other assays above

CC1=C(C(=O)Nc2ccccc2)SCCO1
not listed: [16] | [20]
inactive: all other assays above

CC(C)(c1ccccc1)c1ccc(O)cc1
inactive: [17] | [2] | [18] | [3] | [19] | [12] | [15] | [5] | [7]
active: [1] 54.5 µM | [6] 43.3 µM and 54.9 µM

O=[N+]([O-])c1ccc(Nc2ccccc2)cc1
inactive: [2] | [4] | [12] | [5] | [7] | [8] | [9] | [10]
inactive and 43.6 µM (active): [6]
inactive and 49 µM (active): [1]

O=C1C(Cl)=C(Cl)C(=O)c2ccccc21
active: [1] 19.6 µM and 13.8 µM | [2] 9.8 µM and 6.17 µM | [3] 49 µM | [5] 4.38 µM and 9.77 µM | [13] 6.94 µM and 12.3 µM | [6] 21.9 µM and 12.3 µM | [8] 5.46 µM and 5.45 µM | [16] 4.87 µM and 12.2 µM | [9] 11 µM and 19.5 µM
inactive and 49 µM (active): [4]

CCC[CH2][Sn]([Cl])([Cl])[CH2]CCC
active: [1] 198 nM and 61.6 nM | [2] 556 nM and 155 nM | [3] 140 nM and 24.5 nM | [4] 222 nM and 123 nM | [5] 249 nM and 77.6 nM | [13] 1.11 µM and 275 nM | [6] 3.13 µM and 2.45 µM | [8] 155 nM and 122 nM | [16] 77.9 nM and 96.9 nM

Cc1ccc([N+](=O)[O-])cc1
not listed: [13] | [16] | [18] | [19] | [20]
inactive: all other assays above

From PubChem BioAssay (Tox21)
